Screens: PubChem, several laboratories
Shown are actives, neighbours in structure and some others; about 27% of the full set was active somewhere.
sEH activator = increases human soluble epoxide hydrolase activity; P34913; purified human sEH enzymatic activity, activator screen; activation, % at 2 µM; 91,000 compounds, 0.04% hits; in the data active = activation above about 37%
Target sequence (P34913 whole entry, looked up): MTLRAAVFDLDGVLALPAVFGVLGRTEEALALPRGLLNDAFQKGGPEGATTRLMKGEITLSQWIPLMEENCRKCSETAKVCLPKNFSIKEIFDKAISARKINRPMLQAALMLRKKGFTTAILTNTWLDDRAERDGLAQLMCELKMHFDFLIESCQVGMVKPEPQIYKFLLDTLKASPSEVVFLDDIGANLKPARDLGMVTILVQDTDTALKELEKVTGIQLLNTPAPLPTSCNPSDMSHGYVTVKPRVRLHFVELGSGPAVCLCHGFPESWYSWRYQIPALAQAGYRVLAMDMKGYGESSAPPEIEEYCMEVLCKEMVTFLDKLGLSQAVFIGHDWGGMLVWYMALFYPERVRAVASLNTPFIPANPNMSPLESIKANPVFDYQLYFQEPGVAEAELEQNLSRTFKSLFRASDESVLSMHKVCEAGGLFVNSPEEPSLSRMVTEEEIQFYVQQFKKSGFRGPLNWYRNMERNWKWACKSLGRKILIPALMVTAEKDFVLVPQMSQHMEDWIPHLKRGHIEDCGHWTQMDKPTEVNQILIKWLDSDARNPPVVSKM
sEH inh = soluble epoxide hydrolase (human) inhibition. inhibition, % at 2 µM. P34913. 91,000 compounds, 0.34% hits. recombinant human sEH enzymatic activity assay; in the data active = inhibition above about 80%
CYP2C9 inhib = blocks human cytochrome P450 2C9; 96,000 compounds, 20% hits; P11712; inhibition, % at 5 µM; CYP2C9 Supersomes, luciferin-H conversion, luminescence; AID 777;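 active = blocking of liver enzyme CYP2C9 beyond about 50% at 5 µM, limit read from the data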
CYP2C19 inh = inhibitors of human CYP2C19; 96,000 compounds, 21% hits; inhibition, % at 5 µM; P33261; CYP2C19 Supersomes, luciferin-H EGE luminescence, 30 min; AID 778;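 active = CYP2C19 inhibition above a set limit at 5 µM in the primary screen, cut at about 50% in these data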;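 also: plate controls were negative control wells for no effect and 2.5 mM tranylcypromine positive control for full effect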
CYP2C19 act = cytochrome P450 2C19 (human) activation | recombinant CYP2C19, luciferin-H EGE luminescence; hits give high values; 0 = fully inhibited enzyme, 1 = untreated enzyme | 96,000 tested, under 10 active | activation factor at 5 µM | P33261 | AID 1025;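 active = activation factor of at least 2 at 5 µM in the primary screen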;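 also: 0 = wells with 2.5 mM tranylcypromine and 1 = vehicle-only wells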
CYP2C9 act = CYP2C9 (human) activation; P11712; recombinant CYP2C9, luciferin-H conversion, luminescence; hits give high values; factor 1 = untreated enzyme, 0 = blocked; activation factor at 5 µM; 96,000 compounds, 1.4% hits; AID 1024;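 active = activation factor of 2 or more for CYP2C9 at a 5 µM dose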;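 also: 0 = sulfaphenazole-blocked wells and 1 = vehicle-only wells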
Numbers without * were called inactive; . = no result shown.

SMILES	sEH activator	sEH inh	CYP2C9 inhib	CYP2C19 inh	CYP2C19 act	CYP2C9 act
CCN1CCN(CC(=O)c2c[nH]c3ccc(C)cc23)CC1	12	-13	51*	-19	1.2	0.5
O=C(CSc1nnc(-c2ccccn2)n1Cc1ccco1)c1ccc(Cl)cc1	-10	11	71*	27	0.7	0.3
N=c1n(CCO)c2ccccc2n1CCOc1ccccc1	.	.	-5	4	1	1.1
COc1ccccc1C(=O)OCCN1CCOCC1	-17	14	10	-2	1	0.9
O=C(NCCCN1CCOCC1)c1cc(-c2cccs2)on1	.	.	-2	-2	1	1
CC(C)OC(=O)c1c(NC(=O)Cn2cnc([N+](=O)[O-])n2)sc2c1CCCC2	6	-2	13	-4	1	0.9
CCc1ccc(CNCc2cccnc2)cc1	-7	9	22	80*	0.2	0.8
Cc1occc1-c1nc(-c2ccccn2)no1	4	-6	48	76*	0.2	0.5
COc1ccc(C(=O)NCC(C)(C)SCc2c(C)cc(C)cc2C)cc1	11	-12	22	50	0.5	0.8
COc1ccc(S(=O)(=O)N(CC(=O)O)Cc2ccccc2)cc1OC	.	.	19	8	0.9	0.8
CCCCNC(=O)C1COc2ccccc2O1 (stereo unspecified)	-1	-2	8	56*	0.4	0.9
O=C(Nc1ccc2ccccc2c1)N1CCN(c2ncccc2C(F)(F)F)CC1	-54	55	-65	70*	0.3	1.6
Cc1ccc(S(=O)(=O)NCCc2ccccc2)cc1	2	-4	65*	96*	0	0.4
Cc1cc(Nc2ccc(C)c(C)c2)n2nc(C)nc2n1	.	.	52*	25	0.7	0.5
CC1CCCCN1S(=O)(=O)c1cccc2cccnc12 (stereo unspecified)	6	-4	-289	79*	0.2	3.9*
COc1cc(C2NC(=O)NC(C)=C2C(=O)OCC2CCCO2)ccc1O (stereo unspecified)	10	-9	-5	9	0.9	1
O=S(=O)(NCc1csc(-c2cccnc2)n1)c1cccs1	.	.	17	41	0.6	0.8
O=C(Cn1nc(Cc2cccnc2)c2ccccc2c1=O)NCc1ccc2c(c1)OCO2	.	.	89*	56*	0.4	0.1
FC(F)(F)c1cccc(OCCOCCn2cncn2)c1	5	-1	33	86*	0.1	0.7
COc1ccc(N/C=C/C(=O)c2ccc(Oc3ncccn3)cc2)cc1	5	-7	10	11	0.9	0.9
CC(/C=C1\N=C(SCc2ccccc2Cl)SC1=O)=C\c1ccccc1	14	-13	30	24	0.8	0.7
O/C(=C\Sc1nnc(Cc2ccccc2)o1)c1ccc(F)cc1	6	-7	96*	36	0.6	0
CCc1ccc(NC(=O)CNS(=O)(=O)c2c(C)noc2C)cc1	-10	8	51*	37	0.6	0.5
COc1ccc(C)cc1S(=O)(=O)N1CCN(Cc2ccccc2)CC1	-12	14	90*	96*	0	0.1
Cn1c(=O)c2nc(-c3ccccc3)oc2c2ccccc21	10	-9	-47	5	0.9	1.5
SMILES	sEH activator	sEH inh	CYP2C9 inhib	CYP2C19 inh	CYP2C19 act	CYP2C9 act
CCCCN(C(=O)NC(=O)Nc1cc(C)ccc1C)S(C)(=O)=O	11	-11	56*	35	0.7	0.4
O=C(CSc1nnc(Cc2ccccc2)o1)NCCN1C(=O)CSC1=O	3	-2	-4	5	1	1
C=CCn1c(SCC2=C(C(=O)OCC)C(C)NC(=O)N2)nnc1C1CCCCC1 (stereo unspecified)	5	-2	-9	13	0.9	1.1
CC(c1cccs1)N(C(=O)Nc1ccccc1)C1CCCCC1 (stereo unspecified)	-15	14	47	4	1	0.5
COc1ccc(NC(=O)C2CCCN(c3c4c(nc5ncnn35)CCC4)C2)cc1 (stereo unspecified)	.	.	80*	31	0.7	0.2
Cc1occc1-c1nnc(SCC(=O)NCCc2ccccc2)n1Cc1ccccc1	-6	4	55*	32	0.7	0.5
CC1=C(C(=O)OC(C)C)C(c2ccc(N(C)C)cc2)C2=C(CC(C)(C)CC2=O)N1 (stereo unspecified)	.	.	12	17	0.8	0.9
COC(=O)c1cc2ccsc2n1CC(=O)N(C)C1CCCCC1	27	-28	12	33	0.7	0.9
CNC(=O)c1ccccc1NC(=O)c1cccc(S(=O)(=O)N2CCC(C)CC2)c1	.	.	73*	90*	0.1	0.3
COc1ccccc1OCc1ccc(C(=O)NN)cc1	-39	38	46	62*	0.4	0.5
N=c1oc2ccc3ccccc3c2cc1-c1nnc2n1CCCCC2	11	-11	-115	24	0.8	2.1*
Cc1csc(NC(=O)CSc2nnc(C)n2Cc2ccco2)n1	13	-13	14	2	1	0.9
CCOc1ccc(N(C(C)C(=O)Nc2ccc(OC)cc2)S(C)(=O)=O)cc1 (stereo unspecified)	10	-11	72*	74*	0.3	0.3
COc1ccc(NC(=O)c2ccco2)cc1NC(=O)c1cccc(OC(C)C)c1	.	.	44	64*	0.4	0.6
S=C(NCCC(c1ccccc1)c1ccccc1)Nc1cccc(Cl)c1	-36	35	81*	81*	0.2	0.2
O=C(CC(c1ccc(F)cc1)c1ccco1)N1CCCC1 (stereo unspecified)	.	.	17	78*	0.2	0.8
COC(=O)CCC(=O)Nc1sc2c(c1C#N)CCCC2	8	-11	14	15	0.8	0.9
OC(CN1CCN(c2cccc(C(F)(F)F)c2)CC1)c1c[nH]c2ccccc12 (stereo unspecified)	6	-7	-54	22	0.8	1.5
CCOC(=O)c1oc2nc(C(C)C)c3c(c2c1N)CCC3	.	.	16	38	0.6	0.8
O=C(Nc1ccc(Oc2ccc(NC(=O)c3ccco3)c(NC(=O)c3ccco3)c2)cc1)c1ccco1	-45	47	73*	51*	0.5	0.3
O=C(NCc1ccccc1)c1ccc(CN(c2ccccn2)S(=O)(=O)c2ccccc2)cc1	4	-5	40	1	1	0.6
O=C(CSc1nnc(SCc2cccc3ccccc23)s1)c1ccc2c(c1)OCO2	16	-14	63*	52*	0.5	0.4
O=C(NC1(C(F)(F)F)C(=O)Nc2c1c(=O)[nH]c(=O)n2Cc1ccco1)C1CCCCC1 (stereo unspecified)	4	-6	-7	-12	1.1	1.1
